# Values joined by “and” are separate entries in the source; they are usually repeats but may differ in a detail not shown here. Equal entries are not always repeated. This is part of a sample that, as a whole, favours compounds with a hit. Of some 83,000 tested, about 20% had one in any assay.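 Single-dose data. Exposure time 48 hours. Values below 10 considered active.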 Active and inactive are the calls of the source.
# Legend:
# Assay in all cases: NCI-60 one-dose screen, 48 h (100 = growth as untreated, 0 = no growth, -100 = all killed)
# [1] = test system: SNB-75 CNS; conditions: 10 µM
# [2] = test system: SNB-19 CNS; conditions: 10 µM
# [3] = test system: U251 CNS; conditions: 10 µM
# [4] = test system: PC-3 prostate; conditions: 10 µM
# [5] = test system: SK-MEL-5 melanoma; conditions: 10 µM
# [6] = test system: UACC-62 melanoma; conditions: 10 µM unless noted
# [7] = test system: LOX IMVI melanoma; conditions: 10 µM
# [8] = test system: SK-MEL-28 melanoma; conditions: 10 µM
# [9] = test system: EKVX NSCLC; conditions: 10 µM
# [10] = test system: SN12C renal; conditions: 10 µM
# [11] = test system: UO-31 renal; conditions: 10 µM
# [12] = test system: TK-10 renal; conditions: 10 µM unless noted
# [13] = test system: ACHN renal; conditions: 10 µM
# [14] = test system: CAKI-1 renal; conditions: 10 µM
# [15] = test system: CCRF-CEM leukemia; conditions: 10 µM
# [16] = test system: HT29 colon; conditions: 10 µM
# [17] = test system: SK-MEL-2 melanoma; conditions: 10 µM
# [18] = test system: HL-60(TB) leukemia; conditions: 10 µM
# [19] = test system: A498 renal; conditions: 10 µM
SMILES,growth [1],growth [2],growth [3],growth [4],growth [5],growth [6],growth [7],growth [8],growth [9],growth [10],growth [11],growth [12],growth [13],growth [14],growth [15],growth [16],growth [17],growth [18],growth [19]
COc1cc([N+](=O)[O-])c2ncccc2c1[N+](=O)[O-],61.3% (inactive),96% (inactive),41.9% (inactive),66.4% (inactive),95.6% (inactive),74% (inactive),12.2% (inactive),90.9% (inactive),102% (inactive),71.4% (inactive),41% (inactive),27.1% (inactive),56.1% (inactive),24.8% (inactive),22.9% (inactive),,,,
[Cl][Sn]([c]1ccccc1)([c]1ccccc1)[c]1ccccc1,-98.6% (active),-76.5% (active),-98.6% (active),-72.9% (active),-88.7% (active),-75.4% (active),-76.1% (active),-85% (active),,-28.9% (active),-87.9% (active),-92.7% (active),-89.2% (active),-87.8% (active),-46% (active),-81.4% (active),-62.9% (active),-25.3% (active),
COC12C(COC(N)=O)C3=C(C(=O)C(C)=C(N)C3=O)N1CC1C2N1C (configuration not stated),32.9% (inactive),39.1% (inactive),43% (inactive),47% (inactive),11.6% (inactive),46.3% (inactive),28.3% (inactive),,91.7% (inactive),46.8% (inactive),32.7% (inactive),69.4% (inactive),10.8% (inactive),16.6% (inactive),24.8% (inactive),8.04% (active),91.4% (inactive),,46.9% (inactive)
O=C1C(=O)c2ccccc2-c2ccccc21,-100% (active),-78.6% (active),-87.8% (active),-47% (active),-95.7% (active),-67.4% (active),-58.5% (active),-91.2% (active),-96.9% (active),-61.5% (active),-86.4% (active),-97.9% (active),-94.3% (active),-100% (active),-10.9% (active),-16.1% (active),-50.3% (active),-42.4% (active),
COC1CC2C=C(C)/C=C/C=C/C(=O)NC(c3ccccc3)C/C=C/CCC(O)CC(=O)C2=C1O (configuration not stated),-89.9% (active),-27.1% (active),,-91.1% (active),-97.2% (active),-89.3% (active),-91.6% (active),-80.9% (active),,-84.9% (active),-95.7% (active),-59.9% (active),-93.3% (active),-88% (active),,-83.7% (active),-89.8% (active),-5.27% (active),-87.7% (active)
CCOC(=O)c1[nH]cnc1/N=N/N(C)N,,,,,,75.8% [100 µM] (inactive) and -1.61% [100 µM] (active),,,,,,99.8% [100 µM] (inactive) and -100% [100 µM] (active),,,,,,,
CC(C)c1cc([N+](=O)[O-])cc([N+](=O)[O-])c1O,,107% (inactive),103% (inactive),81.4% (inactive),98.4% (inactive),98.1% (inactive),93.7% (inactive),102% (inactive),110% (inactive),103% (inactive),85.8% (inactive),98.6% (inactive),103% (inactive),99% (inactive),103% (inactive),103% (inactive),94% (inactive),62.2% (inactive),

# Reference: PubChem BioAssay (NCI)
